Hit rate of the full screen: of about 190,000 compounds, about 3,100 (1.6%) were called active. No stated cut-off is given here; in the data, active means fold change above about 3.3; inconclusive means no clear call, values can overlap the other calls; inactive means below that. The list comes from a sample in which actives are over-represented; it also holds similar structures and randomly drawn compounds.
Assay: activators of NF-kB expression in neurons, primary screen, cell-based, HTS (AID 1239)
Conditions: human neuronal cells, NF-kB reporter expression; at 12.5 µM; hits give high values

SMILES | fold change
CC1CN/C(=C\C(=O)c2ccc(Br)cc2)C(=O)N1 (stereo unspecified) | 4.31 (active)
COc1ccccc1N1CC(O)=C(c2nc3ccccc3s2)C1=N | 0.59 (inactive)
COc1ccc(C2COC(=O)C2=N)c(NC(=O)c2ccccc2)c1 (stereo unspecified) | 1.02 (inactive)
O=C(/C=C/c1ccccc1)c1ccoc1 | 0.94 (inactive)
O=S(=O)(c1cccs1)N1CCc2ccccc2C1 | 1.07 (inactive)
CCn1c(N)c(Br)c(=O)[nH]c1=O | 0.94 (inactive)
O=C(CSc1ccccc1)Nc1ccc(NC(=O)c2ccco2)cc1 | 1.45 (inactive)
O=C(O)c1ccc2c(c1)C(=O)N(c1ccc(/C=C/C(=O)c3ccccc3)cc1)C2=O | 1.2 (inactive)
O=C(Nc1ccc2nc3n(c(=O)c2c1)CCCCC3)c1ccccc1Cl | 1.29 (inactive)
CC1CCN(CC(=O)c2c[nH]c3ccccc23)CC1 | 0.78 (inactive)
COc1ccc(CCNc2nc(-c3cccc(NC(C)=O)c3)cs2)cc1OC | 0.5 (inactive)
O=C(c1ccc2c(c1)N(Cc1ccc(F)cc1)C(=O)c1ccccc1S2(=O)=O)N1CCN(c2ccccn2)CC1 | 0.68 (inactive)
CC(C)n1c(=O)[nH]c2cc(C(=O)Nc3ccccc3)ccc21 | 1.9 (inactive)
CCOC1CS(=O)(=O)CC1OCC (stereo unspecified) | 5.97 (active)
COc1ccc(CN2CN(C3CCCC3)CSC2=S)cc1 | 1.11 (inactive)
COc1ccc(C2=NN(c3nc4ccccc4s3)C(=O)C2)cc1 | 1.02 (inactive)
Cc1cccc(NC(=S)Nc2ccc(Cl)c(Cl)c2)c1 | 0.6 (inactive)
O=C(NCc1ccccc1)[C@H]1C[C@@H]1[C@H](NP(=O)(c1ccccc1)c1ccccc1)c1ccccc1 | 0.77 (inactive)
O=C(NCc1cccnc1)c1cccc(-c2cc3ccccc3oc2=O)c1 | 0.93 (inactive)
CN1CCN(Cc2nc3c(c(=O)n(C)c(=O)n3C)n2Cc2cccc3ccccc23)CC1 | 3.6 (active)
NC(=O)Cn1nc([N+](=O)[O-])nc1Oc1ccc(Br)cc1 | 0.99 (inactive)
CN(c1ccc(C(=O)NCc2ccccn2)cc1)S(C)(=O)=O | 1.11 (inactive)
O=C(/C=C/c1ccc2c(c1)OCO2)NCc1cn2cc(Cl)ccc2n1 | 1.09 (inactive)
O=C(OCC(=O)c1c[nH]c2ccccc12)c1cccc(O)c1 | 5.31 (active)
COc1ccc(-n2nc3c(c2NC(=O)c2ccc(N4C(=O)CCC4=O)cc2)CSC3)cc1 | 1.2 (inactive)
COc1ccc(NC(=O)Nc2ccc3nc(C)c(C)nc3c2)cc1 | 0.77 (inactive)

SMILES | fold change
COc1ccc(/C=N/NC(=O)Cn2cc(C(F)(F)F)ccc2=O)cc1 | 1.07 (inactive)
CN1CCN(/N=C/c2ccc(-c3ccc([N+](=O)[O-])cc3)o2)CC1 | 1.75 (inactive)
CCc1ccc(-c2nn(-c3ccccc3)cc2CSC(=N)N)cc1 | 6.66 (active)
NS(=O)(=O)c1ccc(NC(=O)COC(=O)c2ccc(Cl)nc2)cc1 | 0.87 (inactive)
COc1ccc(C2=NOC3(CC(=O)N(c4ccc(C)cc4)C3=O)C2)cc1 (stereo unspecified) | 0.77 (inactive)
COc1cccc(CNC(=O)CCC2CCCN(C(=O)c3ccoc3C)C2)c1 (stereo unspecified) | 1.11 (inactive)
COc1cc2c(cc1OC)CN(C(=O)c1cc(=O)c3ccccc3o1)CC2 | 0.82 (inactive)
O=C(O)/C=C/c1cn(-c2ccccc2)nc1-c1cccs1 | 1.14 (inactive)
CCOC(=O)CSc1nnc(-c2ccc([N+](=O)[O-])cc2)o1 | 1.11 (inactive)
NC(=O)COC(=O)/C=C/c1ccc2ccccc2n1 | 0.97 (inactive)
Cc1ccc(-c2cn3cc(C)ccc3n2)cc1 | 0.56 (inactive)
CC(=O)Nc1cccc(C(=O)Nc2nc(C)cs2)c1 | 1.22 (inactive)
Cc1ccc(NC(=S)Nc2ncccc2C)c(C)c1 | 3.74 (active)
Cc1ccc(C(=O)NN(CCC#N)C2=NS(=O)(=O)c3ccccc32)cc1 | 1.06 (inactive)
c1ccc2sc(NN=C3CCCC3)nc2c1 | 8.8 (active)
O=Cc1ccc(Oc2cccc(C(F)(F)F)c2)nc1 | 1.2 (inactive)
Cc1ccc2cc3cc(C(=O)N4CCCCCC4)oc3nc2c1 | 4.26 (active)
O=C(O)c1ccc(N/N=C/c2cn(-c3ccccc3)nc2-c2cccs2)cc1 | 6.86 (active)
COC(=O)c1sc(NC(=O)c2csc3c2CCCC3)nc1C | 4.92 (active)
COc1ccccc1-n1ccnc1SCC(=O)NC(C)(C)C | 1.09 (inactive)
Nc1[nH]c(=S)nc2nc(-c3ccccc3)c(-c3ccccc3)nc12 | 1.13 (inactive)
CCOC(=O)CSc1ccccn1 | 0.99 (inactive)
O=C(Nc1ccc(Cl)cc1)C1c2cccc[n+]2CC(=O)N1Cc1ccc2c(c1)OCO2 (stereo unspecified) | 1.64 (inactive)
Cc1ccc(S(=O)(=O)N(C)C)cc1NC(=O)c1ccccc1Br | 1.05 (inactive)
CCCCOc1ccc(C(=O)NCc2ccncc2)cc1 | 1.15 (inactive)
